Assay results taken from PubChem BioAssay (NCI).
“And” between values parts separate entries of the source, which are not always exact repeats. Equal entries are not always repeated. The panel holds about 83,000 compounds, 20% with a hit somewhere; the sample as a whole holds those more often.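 In brief: 96-well plates, 48 h treatment, single concentration, percent growth endpoint.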 The source made the active and inactive calls. How the source made its calls: active means growth percent below 10; inactive means the rest.

Columns and labels:
Assay in all cases: NCI-60 one-dose screen, 48 h (100 = growth as untreated, 0 = no growth, -100 = all killed)
Details in all cases: 10 µM unless noted
T-47D breast = tested on: T-47D breast
BT-549 breast = tested on: BT-549 breast
MDA-MB-435 melanoma = tested on: MDA-MB-435 melanoma
SW-620 colon = tested on: SW-620 colon
MCF7 breast = tested on: MCF7 breast
HCT-116 colon = tested on: HCT-116 colon
HCC-2998 colon = tested on: HCC-2998 colon
KM12 colon = tested on: KM12 colon

| Structure (SMILES) | growth (T-47D breast) | growth (BT-549 breast) | growth (MDA-MB-435 melanoma) | growth (SW-620 colon) | growth (MCF7 breast) | growth (HCT-116 colon) | growth (HCC-2998 colon) | growth (KM12 colon) |
| --- | --- | --- | --- | --- | --- | --- | --- | --- |
| COc1cc(NCCCCCCCNC(C)C)c2nccc(C)c2c1 | 59.9% (inactive) | 85.7% (inactive) and 64.2% (inactive) | 93.9% (inactive) and 7.03% (active) | 98% (inactive) and 73% (inactive) | -1.6% (active) and -9.72% (active) | 73.3% (inactive) and 50.4% (inactive) | 67.2% (inactive) and 61.5% (inactive) | 92.6% (inactive) and 73.1% (inactive) |
| CC(=O)c1cccc(OC(=O)c2ccccc2)c1 | 102% (inactive) | 120% (inactive) | 117% (inactive) | 106% (inactive) | 85.2% (inactive) | 90.1% (inactive) | 101% (inactive) | 110% (inactive) |
| C/C=C(/C(=O)NC(N)=O)C(C)C | 99.1% (inactive) | 106% (inactive) | 107% (inactive) | 94.5% (inactive) | 94% (inactive) | 99.5% (inactive) | 115% (inactive) | 90.8% (inactive) |
| Cc1nc2c(=O)[nH]c(=S)[nH]c2[nH]c1=O | 112% (inactive) and 102% (inactive) | 118% (inactive) and 105% (inactive) | 107% (inactive) and 102% (inactive) | 105% (inactive) and 101% (inactive) | 101% (inactive) and 99.9% (inactive) | 108% (inactive) and 105% (inactive) | 102% (inactive) and 106% (inactive) | 109% (inactive) |
| CC1=CC(=O)C=CC1=Nc1ccc(N(C)C)cc1 | 69.1% (inactive) and -24.8% (active) | 79% (inactive) and 27.8% (inactive) | 59.4% (inactive) and 6.47% (active) | 105% (inactive) | 89.9% (inactive) and 6.86% (active) | 84.3% (inactive) and 2.64% (active) | 98.4% (inactive) and 59.1% (inactive) | 83.4% (inactive) and 25.2% (inactive) |
| C/C(CC(C)C)=N/NC(N)=S | 39% (inactive) | 107% (inactive) | 104% (inactive) | 85.4% (inactive) | 21.3% (inactive) | 11.8% (inactive) | 101% (inactive) | 101% (inactive) |
| O=c1[nH]c(=O)c2[nH]c(=O)[nH]c2[nH]1 | 103% (inactive) | 90.8% (inactive) | 100% (inactive) | 94.3% (inactive) | 92.1% (inactive) | 94.6% (inactive) | 107% (inactive) | 104% (inactive) |
| O=C(c1ccncc1)c1c(Cc2ccccc2)ccc2ccccc12 | 113% (inactive) | -7.98% (active) | 83.2% (inactive) | 90.4% (inactive) | 101% (inactive) | 82% (inactive) | 37.3% (inactive) | 102% (inactive) |
| COc1cc2c(cc1O)C(=O)CCCC2 | 94.8% (inactive) | 78% (inactive) | 99.2% (inactive) | 92.9% (inactive) | 91.2% (inactive) | 99.2% (inactive) | 74.7% (inactive) | 89% (inactive) |
| Cc1cc(NC(=O)NC(=O)c2ccccc2N(C)C)ccc1Oc1ncc(Br)cn1 | 36.2% (inactive) and 52.2% (inactive) | 17.5% (inactive) and 39.1% (inactive) | -27.4% (active) and 6.67% (active) | 28.4% (inactive) and 33.9% (inactive) | 16.5% (inactive) and 16.9% (inactive) | 17% (inactive) and 21.8% (inactive) | 1.35% (active) and 50.4% (inactive) | 15.3% (inactive) and 32.1% (inactive) |
| OC(CC(c1ccccc1)c1cccc2ccccc12)(c1ccccc1)c1ccccc1 (centres undefined) | 64% (inactive) and 81.8% (inactive) | 88.4% (inactive) | 96.9% (inactive) and 88.9% (inactive) | 77% (inactive) and 80.9% (inactive) | 79.1% (inactive) and 79.3% (inactive) | 58.9% (inactive) and 46.3% (inactive) | 98.9% (inactive) and 88.1% (inactive) | 89.2% (inactive) and 90.9% (inactive) |
| O=C1c2cccnc2-c2ncccc21 | 98.9% [100 µM] (inactive) | 104% [100 µM] (inactive) | 103% [100 µM] (inactive) | 109% [100 µM] (inactive) | 109% [100 µM] (inactive) | 107% [100 µM] (inactive) | 112% [100 µM] (inactive) | 103% [100 µM] (inactive) |
| CCCCNC(=O)c1ccccc1C | 96.9% (inactive) | 94.1% (inactive) | 97.9% (inactive) | 104% (inactive) | 89.8% (inactive) | 90.2% (inactive) | 88.3% (inactive) | 101% (inactive) |
| CCNC1=CC(=O)c2ncccc2C1=O | 86.1% (inactive) | -27.8% (active) | -91.7% (active) | 13.8% (inactive) | -13.2% (active) | 2.73% (active) | 29.8% (inactive) | 48.2% (inactive) |
| O=C(O)COc1ccccc1F | 107% (inactive) | 108% (inactive) | 108% (inactive) | 104% (inactive) | 107% (inactive) | 95.5% (inactive) | 111% (inactive) | 104% (inactive) |
| COc1cc(Cl)ccc1C | 94.9% (inactive) | 102% (inactive) | 102% (inactive) | 52.8% (inactive) | 56.8% (inactive) | 59% (inactive) | 105% (inactive) | 92.8% (inactive) |
| Cc1c(Cl)c(C)c(Cc2c(C)c(Cl)c(C)c(Cl)c2O)c(O)c1Cl | 1.53% (active) | 22.6% (inactive) | 7.62% (active) | 17.1% (inactive) | 1.6% (active) | 3.19% (active) | 25.7% (inactive) | 15.7% (inactive) |
| OCc1cccc(F)c1 | 94.6% (inactive) | 104% (inactive) | 98.6% (inactive) | 50% (inactive) | 62.1% (inactive) | 55.2% (inactive) | 99.4% (inactive) | 108% (inactive) |
| Cc1cc2ccccc2c2cc3ccccc3cc12 | 48% (inactive) | 93.7% (inactive) | 100% (inactive) | 90% (inactive) | 33.8% (inactive) | 93.8% (inactive) | 92.5% (inactive) | 82.1% (inactive) |
| COC(=O)c1nc(N)nc(C(=O)OC)c1C(=O)c1cccc2ccccc12 | 109% (inactive) | 133% (inactive) | 108% (inactive) | 118% (inactive) | 94.5% (inactive) | 111% (inactive) | 106% (inactive) | 110% (inactive) |
| CC1(C)CC(=O)NC1=O | 91.5% (inactive) | 104% (inactive) | 94.9% (inactive) | 107% (inactive) | 93.6% (inactive) | 96.5% (inactive) | 102% (inactive) | 102% (inactive) |
| O=[N+]([O-])c1cccc2ccc(N/N=C/c3ccccc3O)nc12 | 38.1% (inactive) and 78% (inactive) | 68.6% (inactive) and 103% (inactive) | 101% (inactive) and 106% (inactive) | 21.7% (inactive) and 96.4% (inactive) | 42.5% (inactive) and 61.7% (inactive) | 20.8% (inactive) and 67.8% (inactive) | 110% (inactive) | 86.8% (inactive) and 84.3% (inactive) |
| Cc1ccc2cccc([N+](=O)[O-])c2n1 | 97.4% (inactive) and 97.8% (inactive) | 121% (inactive) and 93.5% (inactive) | 110% (inactive) and 108% (inactive) | 119% (inactive) and 103% (inactive) | 105% (inactive) and 95.7% (inactive) | 114% (inactive) and 97.7% (inactive) | 102% (inactive) and 103% (inactive) | 111% (inactive) and 107% (inactive) |
